Screening results: PubChem BioAssay, National Center for Advancing Translational Sciences (NCATS)
In the library only some 8.8% were active in any assay of this set; here they are far more common.
HT1080 IDH1KD tx: toxicity to HT-1080 IDH1 knockdown cells (counter line) | HT-1080 IDH1 knockdown viability, ATP luminescence, 48 h | Potency, µM (highest dose often 46.1 µM), hits mostly cytotoxic | 2% of 360,000 active | AID 686971
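Knockdown cells (IDH1KD HT-1080) received compounds 2 h after plating at 750 cells/well and were kept 48 h at 37 °C in 5% FBS RPMI. A CellTiter-Glo luminescence read gave % activity for curve fitting.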
IL1B secr inh: inflammasome signaling inhibition, IL-1 beta readout | THP-1 LPS/ATP IL-1B secretion, AlphaLISA, 16 h; stronger effect = lower value | activity change, % at 57.5 µM | 4.7% of 360,000 active | AID 743279; in the data active = activity change below about -50%; inconclusive = mostly about -30% to -49%
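THP-1 cells pretreated 1 hr with compounds (up to 57.5 uM final), then stimulated with LPS (250 ng/mL final) plus ATP (1.25 mM final); secreted IL-1B measured by AlphaLISA after 16 hr, decreased signal indicating inhibition.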
KB-V1 cytotox: kills drug-selected multidrug resistant KB-V1 cells; Potency, µM (highest dose often 46.1 µM), usual class: cytotoxic; KB-V1 MDR cells viability, CellTiter-Glo, 72 h; 3.4% of 400,000 active; also: nearly all actives have a fitted effect of over 60% in size
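Readout: CellTiter-Glo luminescence, 10 min after addition. Cells: KB-V1 MDR subline, 72 h at 37 degrees C with compound. Analysis: corrected, normalized data fitted to concentration-effect curves.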
KB-3-1 tox: KB-3-1 parental cell cytotoxicity; KB-3-1 viability, CellTiter-Glo ATP luminescence, 72 h; Potency, µM (series often up to 46.1 µM), usual class: cytotoxic; 1.4% of 400,000 active; AID 1347075; also: nearly all actives have a fitted effect of over 60% in size
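Screening of KB-3-1 cells (DMEM, 10% FBS, phenol-red free) ran from lowest to highest compound concentration; after 72 h at 37 °C viability was read luminescently and curves fitted.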
HT1080NT lethal: kills 2HG-producing HT-1080-NT fibrosarcoma cells. HT-1080-NT fibrosarcoma viability, CellTiter-Glo ATP luminescence, 48 h. Potency, µM (series often up to 46.1 µM), usual class: cytotoxic. 1.6% of 360,000 active;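 also: NT is the 2HG producing partner of a matched IDH1 knockdown line; nearly all actives have a fitted effect of over 55% in size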
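Viability of the 2HG-overproducing fibrosarcoma line after 48 hours of compound exposure at 37 degrees C was determined by luminescence with CellTiter-Glo, and concentration-effect curves were then fitted and categorized.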
Of the large screens only hits and unclear results are named; the others gave an inactive call. Unless noted, calls follow the shape of the dose curve; as a rule, active = well fitted curve in the direction sought with a large enough effect; inconclusive = small, poorly fitted or top-dose-only effect, or another doubt; inactive = no such curve, though single readings can be large; an effect the other way counts as inactive or inconclusive.

Cc1ccc(NS(=O)(=O)c2ccc(C(=O)NC3CCN(Cc4ccccc4)CC3)cc2)cc1	IL1B secr inh -93.5, HT1080NT lethal inconclusive (no result: KB-V1 cytotox, KB-3-1 tox)
CCN1C(=O)[C@H]2[C@@H](c3ccc(-c4cccc(Cl)c4)c(OC)c3)N[C@@](CC(C)C)(C(=O)OC)[C@H]2C1=O	IL1B secr inh -61, KB-3-1 tox inconclusive
C[C@@H]1CN([C@@H](C)CO)C(=O)c2ccccc2-c2ccccc2CO[C@@H]1CN(C)S(=O)(=O)c1ccc(C(F)(F)F)cc1	IL1B secr inh inconclusive, KB-V1 cytotox 16.4µM
C=C1CCC2[C@](C)(CO[C@@H]3O[C@H](CO)[C@@H](O)[C@H](O)[C@H]3O)CCC[C@@]2(C)[C@@H]1CCC1=CCOC1=O (stereo partly drawn)	none
COc1cc(/C=C2/C(=O)NN(c3cccc(C)c3)C2=O)ccc1OC(=O)c1ccco1	HT1080 IDH1KD tx inconclusive, IL1B secr inh -68.9, HT1080NT lethal inconclusive
N#CCc1cc2ccc3cccc4ccc(c1)c2c34	KB-V1 cytotox 7.3µM, KB-3-1 tox inconclusive
Cc1nn(C(=O)c2c(F)cccc2F)c(C)c1S(=O)(=O)N1CCCCCC1	none (no result: HT1080 IDH1KD tx, IL1B secr inh, HT1080NT lethal)
Cc1cc(NC(=O)CSCC(=O)N2CCN(c3cccc(C)c3C)CC2)no1	none
CCOC(=O)CC1C(=O)NCCN1S(=O)(=O)c1cccc(C(F)(F)F)c1 (stereo not drawn)	none (no result: KB-V1 cytotox, KB-3-1 tox)
CCN1c2ccccc2-c2nc(SCC(=O)Nc3cccc(C)c3C)ncc2S1(=O)=O	none (no result: HT1080 IDH1KD tx, IL1B secr inh, HT1080NT lethal)
COCCNC(=S)Nc1ccc2nc(N3CCN(C)CC3)cc(C)c2c1	none
COc1ccc(Nc2ncc3c(n2)CCN(Cc2ccc(Br)s2)C3)c(OC)c1	none (no result: HT1080 IDH1KD tx, IL1B secr inh, HT1080NT lethal)
O=S(=O)(c1ccccc1)N(CC1CO1)c1ccccc1 (stereo not drawn)	none
CN1CCN(C(=O)C23CC4CC(C2)CC(c2ccccc2)(C4)C3)CC1	IL1B secr inh -53
CNc1ccccc1C(C)(C)c1cc(-c2ccc(F)cc2)no1	KB-V1 cytotox inconclusive, KB-3-1 tox 8.2µM
Cn1nc(N)c2ncc(-c3ccc(Cl)cc3)nc21	HT1080 IDH1KD tx inconclusive, KB-V1 cytotox 7.31µM
O=C(CN1CCN(c2ccccn2)CC1)N1c2ccccc2CCc2ccccc21	KB-V1 cytotox 5.8µM
CN1CCN(c2ncc3c(n2)CCN(Cc2ccccc2Cl)C3)CC1	none (no result: HT1080 IDH1KD tx, IL1B secr inh, HT1080NT lethal)
CCN(CC)CCCNC(=O)C(C)n1nc(C)n2c(cc3occc32)c1=O (stereo not drawn)	none (no result: HT1080 IDH1KD tx, IL1B secr inh, HT1080NT lethal)
Cc1ccc(OCCN2CCC2(C)C(=O)Nc2ccc3c(c2)OCCO3)cc1 (stereo not drawn)	IL1B secr inh -109.5
CC(Sc1nnc2ccccn12)C(=O)Nc1ncc(Cl)cc1Cl (stereo not drawn)	none
COc1ccccc1OCCCc1c(C)n[nH]c1C	KB-V1 cytotox 16.4µM
COc1ccc(C(=O)Nc2c(-c3cccs3)c(=O)c3ccccc3n2C)cc1	IL1B secr inh -82, KB-3-1 tox inconclusive
CC(C)c1cc(C(C)C)c(S(=O)(=O)N2c3ccccc3[C@@]3(Br)C[C@H]4C(=O)N[C@@H](Cc5ccccc5)C(=O)N4[C@@H]23)c(C(C)C)c1	KB-V1 cytotox inconclusive, KB-3-1 tox 16µM
Cc1ccc(NC(=S)N(C)C)cc1C	none
Oc1ccccc1-c1cc(-c2ccccc2Cl)[nH]n1	IL1B secr inh inconclusive, KB-V1 cytotox 20.6µM
CC(C)(C)c1ccc(-c2noc(CCC(=O)NCc3ccco3)n2)cc1	HT1080 IDH1KD tx inconclusive, IL1B secr inh -57.1, KB-V1 cytotox inconclusive, KB-3-1 tox inconclusive, HT1080NT lethal inconclusive
CCc1ccc2nc(N=C(N)N)nc(C)c2c1	HT1080 IDH1KD tx inconclusive, IL1B secr inh -91.3, KB-3-1 tox 23.1µM, HT1080NT lethal inconclusive
O=C(c1ccc(S(=O)(=O)NCC2CCCO2)cc1)N1CCN(c2cccc(Cl)c2)CC1 (stereo not drawn)	KB-3-1 tox inconclusive
COc1cccc(-c2cnc3c(NC(C)=O)cc(-c4ccc(C(=O)NC5CC5)cc4)cn23)c1	HT1080 IDH1KD tx 21µM, IL1B secr inh inconclusive, KB-3-1 tox inconclusive, HT1080NT lethal 18µM
CC1CCN(c2oc(/C=C/c3ccc(F)cc3)nc2C#N)CC1	KB-V1 cytotox inconclusive (no result: HT1080 IDH1KD tx, IL1B secr inh, HT1080NT lethal)
Oc1cc(NCc2ccc(F)cc2)cc2cccnc12	KB-3-1 tox 6.5µM (no result: HT1080 IDH1KD tx, IL1B secr inh, HT1080NT lethal)
COc1ccc(C(=O)NCC(=O)OCC(=O)N2N=C(c3ccc(Cl)cc3)CC2c2ccco2)cc1OC (stereo not drawn)	none
Cc1noc(C)c1NC(=O)Nc1ccc2c(c1)C(=O)N([C@H](C)CO)C[C@H](C)[C@@H](CN(C)S(=O)(=O)c1ccc(Cl)cc1)OCCCC[C@@H](C)O2	none
Cc1ccc(-c2nc3ccccc3o2)cc1NC(=S)NC(=O)/C=C/c1ccco1	HT1080 IDH1KD tx inconclusive, KB-V1 cytotox inconclusive, KB-3-1 tox 13µM, HT1080NT lethal inconclusive
CCN(CC)c1ccc(/C=C/c2cc(Cl)nc3ccccc23)cc1	none (no result: HT1080 IDH1KD tx, IL1B secr inh, HT1080NT lethal)
O=C(CCl)N=c1sccn1Cc1ccccc1Cl	HT1080 IDH1KD tx 0.092µM, IL1B secr inh -100, KB-V1 cytotox inconclusive, KB-3-1 tox inconclusive, HT1080NT lethal 0.092µM
C/C(=N\NC(=O)C(C)n1nc(C)c([N+](=O)[O-])c1C)c1ccccc1O (stereo not drawn)	HT1080 IDH1KD tx 9.2µM, KB-V1 cytotox 2.3µM, KB-3-1 tox inconclusive, HT1080NT lethal inconclusive
CC(=O)c1nnn(-c2nc(C#N)nc(N3CCOCC3)n2)c1C	none (no result: HT1080 IDH1KD tx, IL1B secr inh, HT1080NT lethal)
CN(CCOc1ccccc1)CC(=O)Nc1cc([N+](=O)[O-])ccc1Cl	KB-V1 cytotox inconclusive
Cc1ccc(S(=O)(=O)N2C3CCCCC3O[C@H]2CC(=O)c2cccc3ccccc23)cc1 (stereo partly drawn)	none
O=[N+]([O-])c1ccc(N(CC2CO2)S(=O)(=O)c2ccccc2)cc1 (stereo not drawn)	HT1080 IDH1KD tx inconclusive, IL1B secr inh -73, HT1080NT lethal inconclusive
CCN(CC1COc2ccccc2O1)S(=O)(=O)c1ccc(C)cc1 (stereo not drawn)	KB-V1 cytotox 23µM
O=C(CN(Cc1ccco1)C(=O)c1ccc([N+](=O)[O-])cc1)Nc1ccccc1C(F)(F)F	none
COc1cccc(C(=O)NCCS(=O)(=O)N2CCCCCC2)c1	KB-V1 cytotox 12µM
Nc1ccccc1C=C1Cc2ccccc2C1=O	none
CCOc1ccc(CSC(=N)N)cc1	KB-V1 cytotox inconclusive
NNc1nc(-c2ccccc2Cl)nc2sc3c(c12)CCCC3	KB-V1 cytotox 4.6µM, KB-3-1 tox inconclusive
CC(=O)O[C@]1(C(C)=O)CC[C@H]2[C@@H]3C=CC4=CC(=O)C=C[C@]4(C)[C@H]3CC[C@@]21C	KB-V1 cytotox 13µM, KB-3-1 tox inconclusive
Cc1cc(C)nc(NS(=O)(=O)c2ccc(NC(=O)c3nc(SC(C)C)ncc3Cl)cc2)n1	none (no result: HT1080 IDH1KD tx, IL1B secr inh, HT1080NT lethal)
